PubChem BioAssay
Calls of active or inactive are those of the source.

How the values were obtained:
[1] = A549 cell viability effects, profiling panel, calcein-AM fluorescence, 48 h, basal (AID 1162); settings: higher = more signal
[2] = adipocyte viability effects, profiling panel, cell-based, 3T3-L1 adipocytes, calcein-AM fluorescence, 48 h, basal (AID 1163); settings: 3T3-L1 adipocytes viability, higher = more signal
[3] = HepG2 cell viability effects, profiling panel, calcein-AM fluorescence, 48 h, basal (AID 1164); settings: higher = more signal
[4] = MM1S cell viability effects, profiling panel, calcein-AM fluorescence, 48 h, basal (AID 1165); settings: higher = more signal;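 further: viability of MM1S multiple myeloma cells under basal unstimulated conditions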
[5] = basal RPMI8226 viability, no added stimulus, profiling panel, cell-based, calcein-AM fluorescence, 48 h, PK04 Diversity Set (AID 1166); settings: RPMI8226 myeloma viability, higher = more signal;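 further: cells grown under basal conditions without added stimulus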
[6] = basal HepG2 mitochondrial membrane potential changes, profiling panel, cell-based, JC-1 fluorescence, 24 h, 100 nL compound (AID 1167); settings: higher = more signal
[7] = basal 3T3-L1 adipocyte mitochondrial potential changes, profiling panel, cell-based, JC-1 fluorescence, 3T3-L1 adipocytes, 24 h, 100 nL compound (AID 1168); settings: JC-1 mitochondrial fluorescence, higher = more signal, called active from +8 up or from −8 down
[8] = basal RPMI8226 mitochondrial membrane potential changes, profiling panel, cell-based, JC-1 fluorescence, 24 h, 100 nL compound (AID 1169); settings: RPMI8226 myeloma, JC-1 mitochondrial potential fluorescence, higher = more signal
[9] = basal MM1S mitochondrial membrane potential changes, profiling panel, cell-based, JC-1 fluorescence, 24 h, 100 nL compound (AID 1170); settings: higher = more signal
[10] = A549 lung cancer cell viability effects, profiling panel, resazurin fluorescence, 24 h, PK04 Diversity Set (AID 1171); settings: higher = more signal, called active from +8 up or from −8 down
Further: test concentration not given here.

Row | SMILES | z-score [1] | z-score [2] | z-score [3] | z-score [4] | z-score [5] | z-score [6] | z-score [7] | z-score [8] | z-score [9] | z-score [10]
1 | COC(=O)[C@@]1(Cc2ccccc2)[C@H]2c3cc(C(=O)N(C)C)n(Cc4ccccc4)c3C[C@H]2CN1C(=O)c1ccccc1 | -1.19 | -0.93 | -0.775 | -0.143 | -0.747 | 1.14 | -0.655 (inactive) | 0.599 | -1.06 | -0.407 (inactive)
2 | C=CC[C@@]1(C(=O)OC)N=C(c2ccc(OCCCO)cc2)O[C@@H]1c1ccccc1CN=[N+]=[N-] | -0.817 | 0.358 | -1.13 | -2.7 | -3.17 | 0.195 | 1.31 (inactive) | -0.969 | -0.949 | -1.19 (inactive)
3 | C=C[C@H](OC)[C@@H](OC(=O)Nc1ccc(SC)cc1)c1ccc(OCCO)cc1 | -0.13 | 0.559 | 0.0758 | -0.164 | 0.609 | -2.55 | 0.734 (inactive) | -0.0748 | -0.887 | -0.139 (inactive)
4 | C=CCNC(=O)[C@H]1[C@@H]2C(=O)O[C@@H](c3ccccc3)[C@@H](c3ccccc3)N2[C@@H](c2ccc(OCCO)cc2)[C@]12C(=O)N(C(=O)OCCOC)c1ccc(C#CC3(O)CCCCCC3)cc12 | 1.13 | 1.61 | 0.388 | -0.963 | -2.4 | -0.898 | 1.71 (inactive) | -0.774 | -0.988 | 0.454 (inactive)
5 | COC(=O)[C@@]1(Cc2ccc(F)cc2)[C@H]2c3cc(C(=O)N(C)C)n(CCCNc4ccc(C(F)(F)F)cc4Cl)c3C[C@H]2CN1C(=O)c1ccccc1 | -1.34 | -0.851 | -0.136 | -0.84 | -4.32 | 2.61 | 0.391 (inactive) | -0.777 | -2.12 | -1.85 (inactive)
6 | COCCCNC(=O)[C@]1(Cc2ccccc2N=[N+]=[N-])N=C(c2ccc(OCCCO)cc2)O[C@@H]1c1ccccc1CN=[N+]=[N-] | -1.02 | 1.63 | -1.77 | -2.98 | -4.11 | 1.46 | -0.683 (inactive) | -1.2 | -0.495 | -1.2 (inactive)
7 | O=c1cccc(-c2cccc3ccccc23)o1 | -1.07 | -0.893 | 0.0962 | -1.09 | -1.84 | 0.113 | 1.05 (inactive) | 0.608 | -1.07 | 0.058 (inactive)
8 | O=C1O[C@@H](c2ccccc2)[C@@H](c2ccccc2)N2[C@@H](c3ccc(O)cc3)[C@]3(C(=O)Nc4ccc(C#CCCO)cc43)[C@@H](C(=O)O)[C@H]12 | 1.18 | 0.352 | 1.41 | -1.34 | -0.16 | 0.767 | -1.02 (inactive) | -0.342 | -0.29 | 0.492 (inactive)
9 | COc1ccc([Si](C)(C)[C@@H]2[C@@H](CCO)O[C@]3(C(=O)N(Cc4ccccc4)c4ccc(N(C=O)c5ccccc5)cc43)[C@H]2C)cc1 | -0.77 | -0.895 | -1.13 | -1.54 | -3.38 | 0.00444 | -0.435 (inactive) | -0.858 | -1.56 | -2.31 (inactive)
10 | NC(=O)[C@@]1(CCS(=O)(=O)c2ccccc2)N=C(c2ccc(OCCCO)cc2)O[C@H]1c1ccccc1 | -0.291 | 0.957 | -1.94 | 0.614 | -1.13 | -0.209 | -0.219 (inactive) | 0.634 | -0.659 | 0.798 (inactive)
11 | COc1ccc([Si](C)(C)[C@H]2[C@H](CC(=O)N3Cc4ccccc4C[C@H]3CO)O[C@@]3(C(=O)N(Cc4cccc(I)c4)c4ccccc43)[C@@H]2C)cc1 | -0.817 | 0.0894 | -0.693 | -2.42 | -4.12 | 1.33 | 0.814 (inactive) | -1.06 | -0.605 | -1.84 (inactive)
12 | Cc1ccc(S[C@]2(C(=O)NCCCN(C)C)CC(=O)N(Cc3ccccc3)[C@@H]2c2ccc(CO)cc2)cc1 | 0.931 | -0.084 | -0.569 | -0.569 | -1.12 | 0.816 | -0.946 (inactive) | -0.718 | 0.706 | 0.516 (inactive)
13 | [N-]=[N+]=NCc1ccccc1[C@@H]1OC(c2ccc(OCCCO)cc2)=N[C@]1(Cc1ccccc1)C(=O)O | 0.211 | 0.333 | 0.865 | 0.229 | -0.767 | -0.00992 | -1.01 (inactive) | -0.0434 | -0.969 | 0.45 (inactive)
14 | COc1ccc(C(O)C2C=CC3C(=O)N(c4ccccc4)C(=O)C3N2Nc2ccccc2)c2ccccc12 (stereo not given) | -0.308 | -2.02 | 0.407 | -0.174 | -0.858 | -1.37 | -0.849 (inactive) | -0.86 | -0.978 | -0.301 (inactive)
15 | Cc1c(NC(=O)/C(C#N)=C/C=C/c2ccccc2)c(=O)n(-c2ccccc2)n1C | -0.864 | 0.287 | 0.458 | 0.142 | 0.24 | -1.05 | -0.113 (inactive) | 0.305 | 0.56 | -0.2 (inactive)
16 | COCC1=C([C@H](O)CCc2ccccc2)[C@H](CO)[C@@H]2C(=O)N(Cc3ccccc3)C(=O)[C@@H]2C1 | 0.883 | 0.709 | 0.984 | 0.418 | 0.438 | 0.592 | 0.424 (inactive) | 0.469 | -1.37 | 0.859 (inactive)

Row | SMILES | z-score [1] | z-score [2] | z-score [3] | z-score [4] | z-score [5] | z-score [6] | z-score [7] | z-score [8] | z-score [9] | z-score [10]
17 | O=C1c2ccccc2[C@@]2(Cc3ccccc3N(Cc3ccccc3)C2=O)[C@H](c2ccc(CO)cc2)N1Cc1ccccc1C(F)(F)F | 0.74 | 1 | 1.22 | 0.166 | 0.816 | 1.28 | 0.084 (inactive) | -0.0385 | 0.29 | -1.16 (inactive)
18 | C=CCN1C(=O)[C@]2(Cc3ccccc31)N=C(c1ccc(OCCCO)cc1)O[C@@H]2c1ccccc1 | -0.686 | -0.201 | -0.377 | -0.9 | -3.41 | -0.844 | 1.83 (inactive) | -1.11 | -0.672 | -2.13 (inactive)
19 | [N-]=[N+]=Nc1ccccc1C[C@]1(C(=O)N2CCCCC2)N=C(c2ccc(OCCCO)cc2)O[C@H]1c1ccccc1N=[N+]=[N-] | -0.0955 | 0.164 | -2.44 | -3.54 | -3.89 | -0.599 | -0.0935 (inactive) | -1.09 | -2.64 | -0.909 (inactive)
20 | O=C1C2C=CC(C(O)c3cccc4ccccc34)N(n3cnnc3)C2C(=O)N1Cc1ccccc1 (stereo not given) | -0.986 | -0.06 | -1.6 | -0.467 | -1.81 | -1.23 | -1.18 (inactive) | -0.0245 | -0.0153 | -0.522 (inactive)
21 | CC(c1ccccc1)C(O)C1C=CC2C(=O)N(Cc3ccccc3)C(=O)C2N1n1cnnc1 (stereo not given) | -0.313 | 0.0487 | -0.547 | -0.0399 | -0.751 | 0.203 | -0.884 (inactive) | -0.107 | -0.526 | -0.694 (inactive)
22 | CC(C)(C)OC(=O)CC[C@@]1(C(N)=O)N=C(c2ccc(OCCCO)cc2)O[C@@H]1c1ccccc1N=[N+]=[N-] | 1.37 | 0.337 | 2.25 | 1.46 | 0.415 | 0.221 | 0.951 (inactive) | -0.892 | -0.706 | -0.763 (inactive)
23 | C#C[C@H]1Oc2ccccc2S(=O)(=O)N2CCC[C@@H]12 | -0.308 | -0.401 | -1.19 | 0.132 | -0.446 | -0.777 | -0.275 (inactive) | -0.18 | -0.116 | -0.424 (inactive)
24 | CC(C)[Si]1(C(C)C)O[C@@H](c2ccccc2)c2cc(-c3ccc(-c4ccc(Cl)c(Cl)c4)o3)nc(CCc3ccccc3)c21 | -0.516 | -0.694 | 0.433 | -3.02 | -3.72 | -1.95 | -1.72 (inactive) | -0.965 | -1.91 | -0.748 (inactive)
25 | CN(C)CCCCCCNC(=O)[C@@H]1C[C@@H]2C(=O)NCC(=O)N2[C@@H]1c1cccc(OCCO)c1 | -0.129 | -0.215 | -0.225 | 0.0864 | 1.45 | -0.305 | -0.0086 (inactive) | -0.12 | -0.659 | -0.427 (inactive)
26 | O[C@@H](Cc1ccccc1)[C@@H](/C=C/c1ccccc1)NCc1ccccc1Br | 0.0965 | -0.766 | -0.0276 | -1.3 | -0.771 | 0.313 | 0.19 (inactive) | -0.228 | -1.8 | -0.396 (inactive)
27 | CCOC(=O)N1C(c2ccc(OCCCO)cc2)=NC(C(=O)OC)N1C(=O)OCC (stereo not given) | -0.481 | 0.69 | 0.21 | 0.487 | 0.732 | -0.231 | 0.68 (inactive) | -1.24 | 0.0773 | 0.352 (inactive)
28 | C=CCC(OC(C)=O)[C@@H]1[C@@H](N(Cc2cc3ccccc3o2)C(=O)c2cccc3ccccc23)c2cc(OCCCO)ccc2N1C(=O)Cc1ccc(OC)cc1 (stereo not given in full) | 0.323 | 1.28 | 0.222 | 0.381 | -1.05 | 2.46 | -0.0309 (inactive) | 0.181 | 0.177 | -1.38 (inactive)
29 | CN1C(=O)C2C=CC(C(O)C3=C[C@H]4C[C@@H](C3)C4(C)C)N(Nc3ccc([N+](=O)[O-])cc3[N+](=O)[O-])C2C1=O (stereo not given in full) | 0.895 | -0.535 | 0.436 | 0.017 | -0.481 | -0.661 | -1.35 (inactive) | -0.46 | -1.1 | -0.227 (inactive)
30 | COC(=O)[C@@]1(Cc2ccc(OC)cc2)[C@H]2c3cc(C(=O)N4CCCC4)n(C[C@H](O)CO)c3C[C@H]2CN1C(=O)c1ccccc1 | -0.892 | -0.113 | 0.255 | -1.05 | 0.197 | 1.76 | 0.585 (inactive) | 0.933 | -1.03 | 0.336 (inactive)
31 | O=P(NCC1(CC2(c3ccccc3)CO2)CC1)(c1ccccc1)c1ccccc1 (stereo not given) | -1.08 | -0.933 | 0.676 | 0.116 | 0.0906 | -0.187 | 0.48 (inactive) | 0.125 | -0.792 | 0.316 (inactive)
32 | COCCCNC(=O)[C@@]1(Sc2ccc(C)cc2)CC(=O)N(Cc2ccccc2)[C@@H]1c1ccc(CO)cc1 | -0.837 | 0.0417 | -0.543 | -0.0185 | 0.381 | -0.658 | -0.265 (inactive) | 0.216 | -1.38 | 1.28 (inactive)
